ELG1 repair inh = ELG1-dependent DNA repair inhibition; HEK293T ELG1-luciferase reporter, luminescence, 16 h; DNA damage induced by 5-fluorouridine; Potency, µM (series often up to 46.1 µM), for inactives: top-dose activity change, negative = inhibition, most hits filed as inhibitors; 2.3% of 330,000 active; AID 504467; also: potency is read from the fitted curve at half-maximal effect; nearly all actives have a fitted effect of over 55% in size
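DMSO vehicle served as the neutral condition. Each well held 2,000 cells given 5-fluorouridine plus compound; after 16 hr at 37 °C/5% CO2, ONE-Glo was added and luciferase measured 30 min later.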
IL1B secr inh = inflammasome signaling inhibition, IL-1 beta readout; THP-1 LPS/ATP IL-1B secretion, AlphaLISA, 16 h; hits give low values; AID 743279; 4.7% of 360,000 active; activity change, % at 57.5 µM; in the data active = activity change below about -50%; inconclusive = mostly about -30% to -49%
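Secreted IL-1B measured by AlphaLISA bead assay after 16 h compound exposure of THP-1 cells; compounds (final up to 57.5 uM) added 1 h before LPS (250 ng/mL) and ATP (1.25 mM) stimulation; lower signal means less secretion.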
DT40 TDP1 no CPT = qHTS for Inhibitors of human tyrosyl-DNA phosphodiesterase 1 (TDP1): qHTS in cells in absence of CPT; AID 686978, 2013; DT40 Tdp1-/- hTDP1 cells, no CPT, ATP luminescence, 48 h; Potency, µM (highest dose often 46.2 µM), for the others: top-dose activity change, negative = growth inhibition, most hits filed as inhibitors; 15% of 420,000 active; also: potency is read from the fitted curve at half-maximal effect; nearly all actives have a fitted effect of over 55% in size
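No-CPT arm: Tdp1-/-;hTDP1 DT40 cells (400/well) plus compounds, incubated ≥48 hr at 37 °C. Readout CellTiter-Glo luminescence.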
DT40 TDP1 CPT = DT40-hTDP1 cell growth loss with CPT; chicken DT40 Tdp1-/-;hTDP1 cells + 20 nM CPT, ATP luminescence, 48 h; Potency, µM (top dose mostly 46.2 µM), for the others: at the top dose activity change, negative = growth inhibition, usual class: inhibitors; 12% of 420,000 active; AID 686979; also: potency is read from the fitted curve at half-maximal effect; nearly all actives have a fitted effect of over 55% in size
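Chicken DT40 Tdp1-/- cells stably complemented with human TDP1 were seeded at 400 cells/well in medium containing 20 nM camptothecin, exposed to pin-transferred compounds, and grown at 37 °C for at least 48 hr. Viability was read as ATP luminescence.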
HT1080 IDH1KD tx = kills HT-1080 cells with IDH1 knockdown; HT-1080 IDH1 knockdown viability, ATP luminescence, 48 h; Potency, µM (doses to about 46.1 µM), for the others: at the highest dose activity, negative = toxicity, most hits filed as cytotoxic; 2% of 360,000 active;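 also: potency is read from the fitted curve at half-maximal effect; 0% = DMSO wells and -100% = cell-free medium wells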
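Cytotoxicity counter-line: IDH1KD HT-1080, 48 h, CellTiter-Glo. Curves classed by r2, magnitude and activity.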
HT1080NT lethal = kills 2HG-producing HT-1080-NT fibrosarcoma cells | HT-1080-NT fibrosarcoma viability, CellTiter-Glo ATP luminescence, 48 h | Potency, µM (doses to about 46.1 µM), for inactives: at the top dose activity, negative = less viability, actives largely listed as cytotoxic | 1.6% of 360,000 active | AID 686970;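 also: NT is the 2HG producing partner of a matched IDH1 knockdown line; potency is read from the fitted curve at half-maximal effect; 0% = DMSO-treated cells and -100% = media-only wells without cells; nearly all actives have a fitted effect of over 55% in size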
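HT-1080-NT; 750 cells/well; 5% FBS RPMI; 48 h compound, 37 degrees C; CellTiter-Glo luminescence; curve fitting and curve-class assignment.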
Active calls of the source: *; ? = inconclusive; . = not tested or not shown. Sampled rows, rich in hits. Any-hit rate of the full collection: about 19%. Unless noted, calls follow the shape of the dose curve; as a rule, active = well fitted curve in the direction sought with a large enough effect; inconclusive = small, poorly fitted or top-dose-only effect, or another doubt; inactive = no such curve, though single readings can be large; an effect the other way counts as inactive or inconclusive. Unless noted, % is scaled to controls: 0 for no effect and ±100 for the full control effect.

SMILES	ELG1 repair inh	IL1B secr inh	DT40 TDP1 no CPT	DT40 TDP1 CPT	HT1080 IDH1KD tx	HT1080NT lethal
Cc1cc(S(=O)(=O)N2CCOCC2)ccc1F	16%	10	-7%	-12%	13%	11%
Cc1cccc(C)c1NC(=O)CN(C)CCc1ccccc1	.	28	?	?	-1%	5%
OC(c1ccc(F)cc1)c1nc(-c2cncnc2)cs1 (stereo not given)	.	-86*	-24%	?	4%	11%
CSc1nc(N2CCN(C)CC2)c2c(c1C#N)CC(C)(C)OC2	8.2µM*	.	-22%	1%	-6%	-1%
CC1CCC(N(CCCN)Cc2ccco2)CC1C (stereo not given)	-3%	?	21µM*	29µM*	-15%	-7%
CC1(C)Cc2ccccc2C(=O)N1	22%	4	-3%	-1%	4%	4%
O=C(NNC(=O)C1CC1)c1cc(Br)c(Br)s1	5%	-8	14%	-26%	7%	14%
O=C(CSc1cccc[n+]1[O-])Nc1ccccc1Oc1ccccc1	-11%	-102*	1.5µM*	0.92µM*	6.5µM*	8.2µM*
Cc1ccc(C(=O)Nc2ccc3ncccc3c2)cc1	?	?	?	-29%	-1%	-2%
CCN(C[C@H]1N[C@@](C)(C(=O)OC)[C@H]2C(=O)N(Cc3ccccc3)C(=O)[C@@H]12)C(=O)c1ccccc1	1%	7	-25%	2%	13%	-2%
COc1ccc(C(=O)COC(=O)CCCC(=O)NC2CCCCC2)cc1	-4%	4	-20%	-28%	6%	3%
CCN(CC)S(=O)(=O)c1ccc2[nH]c(=O)cc(C(=O)Nc3ccccc3N3CCCC3)c2c1	-13%	14	3%	2%	9%	12%
OC(c1ccc(F)c(F)c1)c1nc(-c2cccs2)cs1 (stereo not given)	.	-12	?	?	-4%	-1%
CCOC(=O)N1CCC(N2Cc3cccc(C(=O)Nc4ccc(OC)c(OC)c4)c3C2=O)CC1	?	?	?	18µM*	3%	18%
CCOC(=O)c1c(S(=O)(=O)Nc2cccc(-c3ccno3)c2)c(C)n(C)c1C	-3%	10	-14%	1%	-8%	10%
N#Cc1cccc(Cn2cc(C(F)(F)F)ccc2=O)c1	?	25	-1%	9%	4%	1%
O=C(NCc1ccc2c(c1)OCO2)c1cccc([N+](=O)[O-])c1	5%	-2	-8%	-4%	0%	3%
CNC(=O)Nc1ccc(S(N)(=O)=O)cc1	2%	7	5%	11%	12%	-11%
CCc1ccc(C2c3c(-c4ccccc4O)n[nH]c3C(=O)N2Cc2ccncc2)cc1 (stereo not given)	.	.	13µM*	15µM*	.	.
Cc1cccc(-n2ncc3c2CCCC3NC(=O)c2cccs2)c1C (stereo not given)	.	1	18µM*	?	-27%	-12%
c1ccc(Oc2cccc(Oc3ccccc3)n2)cc1	.	20	-1%	10%	8%	12%
COc1ccc(S(=O)(=O)N2CCc3ccccc32)cc1C(=O)NCc1ccco1	-26%	-5	?	3%	1%	-22%
COC1c2ccccc2C(=O)N1CCc1ccc(Cl)cc1 (stereo not given)	?	-7	-6%	-23%	15%	7%
Cc1ccc(-c2nc3cccnc3o2)cc1NC(=O)COc1ccc(C(C)(C)C)cc1	?	-9	9.2µM*	15µM*	?	?
COc1ccccc1CNC(=O)c1cnn2c(C)c(Cc3ccc(F)cc3)c(C)nc12	.	.	6.5µM*	5.8µM*	.	.
SMILES	ELG1 repair inh	IL1B secr inh	DT40 TDP1 no CPT	DT40 TDP1 CPT	HT1080 IDH1KD tx	HT1080NT lethal
COc1cc(/C=C/C(=O)Nc2cc(C(F)(F)F)ccc2Cl)cc(OC)c1OC	?	-57*	26µM*	?	?	-29%
COc1ccccc1CNC(=O)CN(C)S(=O)(=O)c1ccc2c(c1)c(=O)n(C)c(=O)n2C	14%	14	18%	2%	22%	13%
N#Cc1ccc(OCC(O)CN2CCC(C(O)(c3ccccc3)c3ccccc3)CC2)cc1 (stereo not given)	-1%	-95*	?	21µM*	?	-8%
Cc1ccc(-n2c(=O)c3c(C)c(C)sc3n(CC(=O)NCc3ccccc3)c2=O)cc1C	.	.	-23%	-25%	.	.
NC(=S)N/N=C\c1c2ccccc2cc2ccccc12	?	-22	?	15µM*	-19%	-15%
CC(=O)c1c(C)[nH]c(C(=O)OCC(=O)N2CCN(c3ccccc3)CC2)c1C	.	21	3%	-20%	5%	-2%
COCCCNC(=O)Cn1c(=O)n(CC(=O)NCCc2ccc(OC)c(OC)c2)c(=O)c2sccc21	10%	0	-6%	-1%	16%	6%
O=C(Cc1nc2ccccc2[nH]1)c1ccc([N+](=O)[O-])cc1	?	-2	?	?	-16%	?
CCc1ccc2[nH]c(=O)c(CN(Cc3ccccc3OC)Cc3nnnn3Cc3ccco3)cc2c1	10µM*	-82*	?	?	?	?
CCc1nc2ccc(C(=O)NCCCN3CCCC3=O)cn2c1N(CC)CCOC	.	5	18%	6%	?	13%
CCOC(=O)c1c(C2CC2)csc1NC(=O)COC(=O)c1cc(OC)c(OC)cc1[N+](=O)[O-]	13µM*	28	21µM*	?	7%	4%
CCOc1ccccc1NS(=O)(=O)c1cc2[nH]c(=O)c(=O)[nH]c2cc1C	.	.	-27%	3%	.	.
COc1ccc(CCN(C)CCCOc2ccc(S(=O)(=O)c3[nH]c4ccccc4c3C(C)C)cc2)cc1OC	.	.	9.4µM*	13µM*	.	.
Cc1cc2nc(C(C)(C)C)c(CC3CCCCC3)n2c(C)c1Br	.	60	?	?	10%	19%
CCC(C(=O)Nc1ccc(C)c(Cl)c1)n1c(=O)c(-c2ccccc2NC(C)=O)nc2ccccc21 (stereo not given)	.	.	13µM*	21µM*	.	.
C=CC[C@H](CC(=O)N(CCO)Cc1ccccc1)C(=O)NCCOC(=O)[C@H](CC=C)CC(=O)OC(C)(C)C	?	-21	21µM*	16µM*	-1%	0%
COc1ccc(NC(=S)NNC(=S)Nc2cccc(C(F)(F)F)c2)cc1	14%	?	6.5µM*	5.8µM*	?	-25%
COC(=O)c1cc(C(=O)NCc2ccc3c(c2)OCO3)cc([N+](=O)[O-])c1	8%	-55*	-26%	21%	-6%	-3%

Compound activity as filed in PubChem.
